The panel holds about 79,000 compounds, 15% with a hit somewhere; the sample as a whole holds those more often. Unmarked numbers belong to inactive results. Calls of active or inactive are those of the source. Cut-off read from the data, not from the text of the source: active = growth inhibition above about 70%; inactive = the rest.

Test [1] is described as follows: NCI Yeast Anticancer Drug Screen. Data for the rad50 strain (AID 155).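 Note: 0% = growth of vehicle-only cultures of the same strain.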 The conditions noted are these: S. cerevisiae rad50 strain growth inhibition, active compounds read high. The method, boiled down: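 A DNA repair-deficient yeast mutant serves as the test organism; compound-induced growth inhibition is calculated against vehicle-treated cells.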
The nature of test [2]: NCI Yeast Anticancer Drug Screen. Data for the mec2-1 strain (AID 157). Particulars: S. cerevisiae mec2-1 strain, active compounds read high. The method, boiled down: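 Readout is yeast growth inhibition, normalised to vehicle-treated controls, in the mec2-1 strain exposed to compound.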
Test [3] is described as follows: NCI Yeast Anticancer Drug Screen. Data for the sgs1 mgt1 strain (AID 161).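 Note: 0% = growth of cultures given vehicle only.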 Particulars: S. cerevisiae sgs1 mgt1 strain, active compounds read high. The method, boiled down:
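Percent growth inhibition was derived by comparing compound-exposed mutant yeast with vehicle-exposed cultures. The strain carries alterations in DNA damage repair.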

The nature of test [4]: NCI Yeast Anticancer Drug Screen. Data for the cln2 rad14 strain (AID 165).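 Note: 0% = growth equal to vehicle treated cultures.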 Particulars: S. cerevisiae cln2 rad14 strain, active compounds read high. In outline: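 Relative to vehicle controls, growth inhibition of compound-treated cln2 rad14 yeast was recorded.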
The nature of test [5]: NCI Yeast Anticancer Drug Screen. Data for the bub3 strain (AID 167). The conditions noted are these: S. cerevisiae bub3 mutant strain, active compounds read high. In outline:
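Inhibition values come from growth of compound-treated mutant yeast normalised to vehicle-treated controls.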

A short description of test [6]: NCI Yeast Anticancer Drug Screen. Data for the mlh1 rad18 strain (AID 175). The conditions noted are these: S. cerevisiae mlh1 rad18 strain growth inhibition, active compounds read high. In outline:
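Test agents were incubated with a yeast strain of defined genotype (DNA damage repair defect). Inhibition of growth was derived by comparison with vehicle-exposed cultures.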

Where [7] appears, read: at 5.0 µM (retest, dose inferred, filed as 0.5).
[8] abbreviates: at 50.0 µM (retest, dose inferred, filed as 5.0).

Consider `Cc1cccc(Cc2cccc(Cl)c2)c1O`, for which the growth inhibition is -1% in test [1] (setting [7]); 95% (active) in test [1] (setting [8]); 99.3% (active) in test [1] (at 50.0 µM); -1% in test [2] (setting [7]); 98% (active) in test [2] (setting [8]); 99.8% (active) in test [2] (at 50.0 µM). Further, the growth inhibition in test [3] (setting [7]) was 3%; in test [3] (setting [8]), 89% (active); in test [3] (at 50.0 µM), 99.6% (active); in test [4] (setting [7]) it was -4%; in test [4] (setting [8]), 90% (active); in test [4] (at 50.0 µM), 99% (active). Further, the growth inhibition was -9% in test [5] (setting [7]); 94% (active) in test [5] (setting [8]); 99.1% (active) in test [5] (at 50.0 µM); 8% in test [6] (setting [7]); 96% (active) in test [6] (setting [8]); 98.9% (active) in test [6] (at 50.0 µM).

For `CCCCOC(=O)c1nc(N(CC2CCCCC2)C(=O)NC)sc1NC(=O)NC`, the growth inhibition was -3% in test [1] (setting [7]); 92% (active) in test [1] (setting [8]); 10.5% in test [1] (at 50.0 µM); -3% in test [2] (setting [7]); 95% (active) in test [2] (setting [8]); 0.85% in test [2] (at 50.0 µM). In addition, the growth inhibition in test [3] (setting [7]) is -18%; in test [3] (setting [8]), 97% (active); in test [3] (at 50.0 µM), 8.7%; in test [4] (setting [7]) it was -3%; in test [4] (setting [8]), 95% (active); in test [4] (at 50.0 µM), 1.6%. Also, the growth inhibition is 0% in test [5] (setting [7]); 95% (active) in test [5] (setting [8]); -1.65% in test [5] (at 50.0 µM); 5% in test [6] (setting [7]); 96% (active) in test [6] (setting [8]); 29.2% in test [6] (at 50.0 µM).

Take `CSC(=S)NN=C(c1ccccc1)c1ccccc1`: the growth inhibition in test [1] (setting [7]) was 9%; in test [1] (setting [8]), 97% (active); in test [1] (at 50.0 µM), 55.6%; in test [2] (setting [7]) it was 13%; in test [2] (setting [8]), 99% (active); in test [2] (at 50.0 µM) it was 39.4%. For the same compound, the growth inhibition was 18% in test [3] (setting [7]); 99% (active) in test [3] (setting [8]); 69.8% in test [3] (at 50.0 µM); 7% in test [4] (setting [7]); 91% (active) in test [4] (setting [8]); 53.9% in test [4] (at 50.0 µM). Moreover, the growth inhibition in test [5] (setting [7]) is 0%; in test [5] (setting [8]), 98% (active); in test [5] (at 50.0 µM), 86.2% (active); in test [6] (setting [7]), 16%; in test [6] (setting [8]), 99% (active); in test [6] (at 50.0 µM), 81.8% (active).

Regarding `O=C(Nc1ccccc1)O/N=C1/CCCC/C1=C\c1ccccc1`, the growth inhibition was 26% in test [1] (setting [7]); 77% (active) in test [1] (setting [8]); 88.4% (active) in test [1] (at 50.0 µM); 41% in test [2] (setting [7]); 85% (active) in test [2] (setting [8]); 90.1% (active) in test [2] (at 50.0 µM). In addition, the growth inhibition is 57% in test [3] (setting [7]); 86% (active) in test [3] (setting [8]); 88.3% (active) in test [3] (at 50.0 µM); 65% in test [4] (setting [7]); 85% (active) in test [4] (setting [8]); 84.4% (active) in test [4] (at 50.0 µM). For the same compound, the growth inhibition was 54% in test [5] (setting [7]); 87% (active) in test [5] (setting [8]); 81.6% (active) in test [5] (at 50.0 µM); 35% in test [6] (setting [7]); 88% (active) in test [6] (setting [8]); 84.1% (active) in test [6] (at 50.0 µM).

With `Cc1[nH]nc(C(=O)N/N=C/c2ccccc2Cl)c1N=NN(C)C`, the growth inhibition in test [1] (setting [7]) was 41%; in test [1] (setting [8]) it was 91% (active); in test [1] (at 50.0 µM), 92.5% (active); in test [2] (setting [7]), 50%; in test [2] (setting [8]), 93% (active); in test [2] (at 50.0 µM), 92.4% (active). The growth inhibition in test [3] (setting [7]) was 33%; in test [3] (setting [8]) it was 94% (active); in test [3] (at 50.0 µM), 91.9% (active); in test [4] (setting [7]), 5%; in test [4] (setting [8]) it was 93% (active); in test [4] (at 50.0 µM), 93.7% (active). The growth inhibition in test [5] (setting [7]) was 12%; in test [5] (setting [8]), 88% (active); in test [5] (at 50.0 µM), 89.7% (active); in test [6] (setting [7]), 72% (active); in test [6] (setting [8]), 94% (active); in test [6] (at 50.0 µM), 95.3% (active).

As to `COc1ccc(C2NCc3c(sc4c3CCCC4)-n3cccc32)cc1` (stereo not drawn), the growth inhibition is -4% in test [1] (setting [7]); 43% in test [1] (setting [8]); 57.1% in test [1] (at 50.0 µM); -2% in test [2] (setting [7]); 31% in test [2] (setting [8]); 11.8% in test [2] (at 50.0 µM). The growth inhibition is -13% in test [3] (setting [7]); 84% (active) in test [3] (setting [8]); 93.2% (active) in test [3] (at 50.0 µM); -5% in test [4] (setting [7]); 53% in test [4] (setting [8]); 57.9% in test [4] (at 50.0 µM). The growth inhibition is 0% in test [5] (setting [7]); 54% in test [5] (setting [8]); 18.7% in test [5] (at 50.0 µM); -7% in test [6] (setting [7]); 87% (active) in test [6] (setting [8]); 77% (active) in test [6] (at 50.0 µM).

These data come from PubChem BioAssay (NCI).
